Assay results reported in PubChem BioAssay AID1159580 (chemical genetic matrix, 2015).
Hit rate of the full screen: of about 5,500 compounds, about 2,000 (36%) were called active. About 18% were inconclusive and are not listed. No stated cut-off is given here; in the data, active means normalized growth mostly below about 0.91 (no sharp cut-off); inconclusive means no clear call, values can overlap the other calls; inactive means mostly above about 0.92. This is one part of the list.

Experiment: chemical genetic growth profiling, strain panel (AID 1159580);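 further: tested at 20 µM; growth read once vehicle control cultures reached saturation at 30 °C; 1 = growth at the plate median or of vehicle wells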
Conditions: growth OD

Measured: normalized growth

COP(=O)(OC)OC=C(Cl)Cl
inactive: S. cerevisiae deletion strains, locus YJR075W, strain HOC1, stronger effect = lower value 0.962 | S. cerevisiae deletion strains, locus YKL009W, strain mrt4, stronger effect = lower value 0.951 | S. cerevisiae deletion strains, locus YKL068W, stronger effect = lower value 0.986 | S. cerevisiae deletion strains, locus YKL085W, strain MDH1 (second series), stronger effect = lower value 0.981 | S. cerevisiae deletion strains, locus YKL085W, strain MDH1, stronger effect = lower value 0.981 | S. cerevisiae deletion strains, locus YKL160W, strain elf1, stronger effect = lower value 0.999 | S. cerevisiae deletion strains, locus YKL190W, strain CNB1, stronger effect = lower value 0.994 | S. cerevisiae deletion strains, locus YKR001C, strain vps1, stronger effect = lower value 0.992 | S. cerevisiae deletion strains, locus YKR026C, strain gcn3, stronger effect = lower value 1.01 | S. cerevisiae deletion strains, locus YKR091W, strain srl3, stronger effect = lower value 0.997 | S. cerevisiae deletion strains, locus YLL001W, strain dnm1, stronger effect = lower value 1.01 | S. cerevisiae deletion strains, locus YLL026W, stronger effect = lower value 0.997 | S. cerevisiae deletion strains, locus YLL041C, strain sdh2, stronger effect = lower value 1 | S. cerevisiae deletion strains, locus YLR027C, strain aat2, stronger effect = lower value 1 | S. cerevisiae deletion strains, locus YLR039C, strain RIC1, stronger effect = lower value 0.979 | S. cerevisiae deletion strains, locus YLR058C, strain SHM2, stronger effect = lower value 0.983 | S. cerevisiae deletion strains, locus YLR102C, strain apc9, stronger effect = lower value 0.977 | S. cerevisiae deletion strains, locus YLR113W, strain HOG1, stronger effect = lower value 1.02 | S. cerevisiae deletion strains, locus YLR221C, strain rsa3, stronger effect = lower value 0.999 | S. cerevisiae deletion strains, locus YLR258W, strain gsy2, stronger effect = lower value 0.999 | S. cerevisiae deletion strains, locus YLR262C, strain YPT6 (second series), stronger effect = lower value 1.01 | S. cerevisiae deletion strains, locus YLR262C, strain YPT6, stronger effect = lower value 0.97 | S. cerevisiae deletion strains, locus YLR268W, strain sec22, stronger effect = lower value 0.996 | S. cerevisiae deletion strains, locus YLR320W, strain mms22, stronger effect = lower value 1.01 | S. cerevisiae deletion strains, locus YLR330W, strain CHS5, stronger effect = lower value 0.996 | S. cerevisiae deletion strains, locus YLR342W, strain FKS1 (second series), stronger effect = lower value 0.971 | S. cerevisiae deletion strains, locus YLR342W, strain FKS1, stronger effect = lower value 0.983 | S. cerevisiae deletion strains, locus YLR357W, strain rsc2, stronger effect = lower value 1.07 | S. cerevisiae deletion strains, locus YLR370C, strain arc18, stronger effect = lower value 0.999 | S. cerevisiae deletion strains, locus YLR371W, strain rom2, stronger effect = lower value 0.989 | S. cerevisiae deletion strains, locus YLR384C, strain iki3, stronger effect = lower value 0.998 | S. cerevisiae deletion strains, locus YLR418C, strain cdc73, stronger effect = lower value 1.01 | S. cerevisiae deletion strains, locus YML016C, strain PPZ1, stronger effect = lower value 0.986 | S. cerevisiae deletion strains, locus YML032C, strain rad52, stronger effect = lower value 0.978 | S. cerevisiae deletion strains, locus YML120C, strain ndi1, stronger effect = lower value 0.981 | S. cerevisiae deletion strains, locus YML124C, strain tub3, stronger effect = lower value 0.992 | S. cerevisiae deletion strains, locus YMR058W, strain fet3, stronger effect = lower value 0.994 | S. cerevisiae deletion strains, locus YMR078C, strain ctf18, stronger effect = lower value 0.992 | S. cerevisiae deletion strains, locus YMR125W, strain sto1, stronger effect = lower value 0.982 | S. cerevisiae deletion strains, locus YMR129W, stronger effect = lower value 0.992 | S. cerevisiae deletion strains, locus YMR205C, strain PFK2, stronger effect = lower value 0.991 | S. cerevisiae deletion strains, locus YMR223W, strain ubp8, stronger effect = lower value 0.985 | S. cerevisiae deletion strains, locus YMR231W, strain pep5, stronger effect = lower value 1.01 | S. cerevisiae deletion strains, locus YMR263W, strain SAP30, stronger effect = lower value 0.976 | S. cerevisiae deletion strains, locus YMR307W, strain GAS1, stronger effect = lower value 1.1 | S. cerevisiae deletion strains, locus YNL067W, strain RPL9B, stronger effect = lower value 0.963 | S. cerevisiae deletion strains, locus YNL071W, strain lat1, stronger effect = lower value 1.01 | S. cerevisiae deletion strains, locus YNL128W, strain TEP1, stronger effect = lower value 0.956 | S. cerevisiae deletion strains, locus YNL153C, strain GIM3, stronger effect = lower value 0.986 | S. cerevisiae deletion strains, locus YNL183C, strain NPR1, stronger effect = lower value 0.998 | S. cerevisiae deletion strains, locus YNL209W, strain ssb2, stronger effect = lower value 0.998 | S. cerevisiae deletion strains, locus YNL233W, strain BNI4, stronger effect = lower value 0.977 | S. cerevisiae deletion strains, locus YNL248C, strain rpa49, stronger effect = lower value 0.994 | S. cerevisiae deletion strains, locus YNL250W, strain rad50, stronger effect = lower value 0.988 | S. cerevisiae deletion strains, locus YNL271C, strain bni1, stronger effect = lower value 0.98 | S. cerevisiae deletion strains, locus YNL298W, strain CLA4, stronger effect = lower value 1 | S. cerevisiae deletion strains, locus YNL307C, strain MCK1, stronger effect = lower value 1 | S. cerevisiae deletion strains, locus YNL322C, strain KRE1 (second series), stronger effect = lower value 1.02 | S. cerevisiae deletion strains, locus YNL322C, strain KRE1, stronger effect = lower value 0.985 | S. cerevisiae deletion strains, locus YNR049C, strain mso1, stronger effect = lower value 0.982 | S. cerevisiae deletion strains, locus YNR052C, strain pop2, stronger effect = lower value 0.991 | S. cerevisiae deletion strains, locus YOL006C, strain TOP1, stronger effect = lower value 1.01 | S. cerevisiae deletion strains, locus YOL012C, strain htz1 1.06 | S. cerevisiae deletion strains, locus YOL147C, strain pex11, stronger effect = lower value 1 | S. cerevisiae deletion strains, locus YOR001W, strain rrp6, stronger effect = lower value 0.996 | S. cerevisiae deletion strains, locus YOR061W, strain CKA2, stronger effect = lower value 0.96 | S. cerevisiae deletion strains, locus YOR069W, strain VPS5, stronger effect = lower value 0.98 | S. cerevisiae deletion strains, locus YOR070C, strain gyp1, stronger effect = lower value 0.99 | S. cerevisiae deletion strains, locus YOR080W, strain dia2, stronger effect = lower value 0.987 | S. cerevisiae deletion strains, locus YOR083W, strain WHI5, stronger effect = lower value 0.987 | S. cerevisiae deletion strains, locus YOR106W, strain vam3, stronger effect = lower value 0.983 | S. cerevisiae deletion strains, locus YOR136W, strain idh2, stronger effect = lower value 0.986 | S. cerevisiae deletion strains, locus YOR144C, strain elg1, stronger effect = lower value 0.984 | S. cerevisiae deletion strains, locus YOR184W, strain ser1, stronger effect = lower value 0.998 | S. cerevisiae deletion strains, locus YOR231W, strain MKK1, stronger effect = lower value 1.05 | S. cerevisiae deletion strains, locus YOR265W, strain rbl2, stronger effect = lower value 0.988 | S. cerevisiae deletion strains, locus YOR270C, strain vph1, stronger effect = lower value 0.976 | S. cerevisiae deletion strains, locus YOR290C, strain snf2, stronger effect = lower value 0.997 | S. cerevisiae deletion strains, locus YOR316C, strain cot1, stronger effect = lower value 0.971 | S. cerevisiae deletion strains, locus YPL051W, strain arl3, stronger effect = lower value 0.998 | S. cerevisiae deletion strains, locus YPL055C, strain LGE1, stronger effect = lower value 0.998 | S. cerevisiae deletion strains, locus YPL078C, strain atp4, stronger effect = lower value 0.99 | S. cerevisiae deletion strains, locus YPL106C, strain sse1, stronger effect = lower value 0.992 | S. cerevisiae deletion strains, locus YPL240C, strain hsp82, stronger effect = lower value 1 | S. cerevisiae deletion strains, locus YPL241C, strain CIN2, stronger effect = lower value 0.98 | S. cerevisiae deletion strains, locus YPL256C, strain CLN2, stronger effect = lower value 1.05 | S. cerevisiae deletion strains, locus YPR119W, strain clb2, stronger effect = lower value 0.997 | S. cerevisiae deletion strains, locus YPR141C, strain kar3, stronger effect = lower value 0.972 | S. cerevisiae deletion strains, locus YPR163C, strain tif3, stronger effect = lower value 0.995 | S. cerevisiae deletion strains, locus YPR167C, strain met16, stronger effect = lower value 0.976 | S. cerevisiae deletion strains, strain wtn01, stronger effect = lower value 0.995 | S. cerevisiae strains, strain wild type, stronger effect = lower value 0.997
